Bioassay records (PubChem BioAssay)
SW480 rereplic – inducers of DNA re-replication in SW480 colon cancer cells. SW480 DNA re-replication, Hoechst DNA content imaging, 48 h. Potency, µM (doses to about 46.1 µM), inactives show top-dose re-replication activation, actives largely listed as activators. 1.8% of 340,000 active. AID 624297; further: potency means the concentration at half of the fitted maximal effect; % of control where 0% means no effect; nearly all actives have a fitted effect of over 55% in size
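Image-based DNA-content assay: after two days of treatment, nuclei were labelled with the DNA dye Hoechst and imaged, and hits were compounds raising the count of nuclei showing high fluorescence intensity.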
MCF10A rereplic – DNA re-replication induction in MCF 10a cells. Potency, µM (titrated, usually from 46.1 µM), inactives show top-dose activity, positive = re-replication, most hits filed as activators. AID 624296. MCF 10A DNA re-replication, Hoechst nuclear intensity, 48 h. 2.9% of 350,000 active; further: potency means the concentration at half of the fitted maximal effect; % of control where 0% means no effect; nearly all actives have a fitted effect of over 50% in size
KB-V1 MDR tox – KB-V1 MDR subline cytotoxicity; KB-V1 MDR cells viability, CellTiter-Glo, 72 h; Potency, µM (series often up to 46.1 µM), most hits filed as cytotoxic; 3.4% of 400,000 active; AID 1347076; further: potency means the concentration at half of the fitted maximal effect; on the % scale 0 is the no-effect control and ±100 the full control effect; nearly all actives have a fitted effect of over 60% in size
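In this primary screen, KB-V1 cells overexpressing P-gp are incubated with library compounds (lowest to highest concentration) for 72 h at 37 degrees C before a luminescent ATP viability read.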
KB-3-1 tox – kills parental KB-3-1 adenocarcinoma cells; KB-3-1 viability, CellTiter-Glo ATP luminescence, 72 h; Potency, µM (doses to about 46.1 µM), actives largely listed as cytotoxic; 1.4% of 400,000 active; further: potency means the concentration at half of the fitted maximal effect; on the % scale 0 is the no-effect control and ±100 the full control effect; nearly all actives have a fitted effect of over 60% in size
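KB-3-1 parental drug-naive adenocarcinoma cells in DMEM/10% FBS, incubated 72 h at 37 C with pin-transferred compounds across a concentration series. Viability by CellTiter-Glo luminescence; concentration-response curves fitted after normalization.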
D3 ag – activates the human D3 dopamine receptor. D3R DiscoveRx beta-arrestin cells, luminescence, 90 min. max activation, %. 0.58% of 410,000 active. AID 652048; in the data active means max activation above about 30%; further: 0% is about no effect
Target sequence (P35462 whole entry, looked up): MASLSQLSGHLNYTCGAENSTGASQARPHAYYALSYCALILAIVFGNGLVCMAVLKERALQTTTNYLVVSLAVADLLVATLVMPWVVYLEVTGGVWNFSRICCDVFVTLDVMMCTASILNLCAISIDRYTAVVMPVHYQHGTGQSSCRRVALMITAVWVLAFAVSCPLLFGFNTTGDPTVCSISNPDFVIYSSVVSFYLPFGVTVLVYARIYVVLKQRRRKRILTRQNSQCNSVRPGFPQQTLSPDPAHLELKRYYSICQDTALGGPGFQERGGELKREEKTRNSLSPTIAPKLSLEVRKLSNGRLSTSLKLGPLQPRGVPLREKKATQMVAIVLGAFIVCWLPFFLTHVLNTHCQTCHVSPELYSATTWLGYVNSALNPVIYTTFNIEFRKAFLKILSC
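Agonist mode: compounds and dopamine controls were applied to plated cells for 90 min at 37 degrees C after an overnight attachment at 1500 cells/well. Luminescent read-out followed 30 - 60 minutes at room temperature with DiscoveRx detection reagent.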
D3 antag – D3 dopamine receptor (human) antagonism; D3R cells, DiscoveRx beta-arrestin luminescence, antagonist mode; hits give low values; max response, negative = inhibition, %; 2.5% of 360,000 active; in the data active means max response below about -50%; inconclusive means no clear call, values can overlap the other calls; further: on the % scale 0 is the no-effect control and ±100 the full control effect
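Cells expressing the human receptor were seeded at 1500 cells/well, incubated overnight at 37 degrees C in 5% CO2, then exposed to library compounds with dopamine controls for 90 minutes at 37 degrees C before luminescent detection.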
* hit, by the source's call; i = inactive; ? = inconclusive; nt = not tested or not shown; [ ] = dose if it differs, or a comment. This is a sample that favours compounds with a hit; in the whole collection about 8.9% have one here. Unless noted, the call rests on the fitted dose curve; in most records, active means well fitted curve in the direction sought with a large enough effect; inconclusive means small, poorly fitted or top-dose-only effect, or another doubt; inactive means no such curve, though single readings can be large; an effect the other way counts as inactive or inconclusive.

SMILES	SW480 rereplic	MCF10A rereplic	KB-V1 MDR tox	KB-3-1 tox	D3 ag	D3 antag
O=C(Nc1ccccc1N1CCCCC1)C1CCN(C(=O)c2ccc(Cl)cc2)CC1	10%	?	?	i	-7	-59*
C=CCN1C(=O)/C(=C\C=C2\N(C)c3ccccc3C2(C)C)SC1=S	3%	5%	i	i	-7	-20
CCc1ccc(NC(=O)Cn2nnc(-c3ccccc3N)n2)cc1	nt	nt	i	i	80*	nt
COc1ccc(C2C(C(=O)Nc3ccccc3)=C(C)Nc3nc(-c4ccc(Cl)cc4)nn32)cc1 (centres undefined)	nt	nt	i	i	4	nt
O=c1c2sccc2n(Cc2cccc(F)c2)c(=O)n1-c1ccc(F)cc1	4%	?	8.2µM*	i	-7	4
CCN(CC)c1cc(C)c2cc(NC(=O)/C=C/c3ccc(C)cc3)ccc2n1	nt	nt	i	i	-3	nt
Cc1cccc(CN2C(=O)[C@@H]3Cc4c([nH]c5ccccc45)C(C)(C)N3C2=O)c1	8%	?	?	?	nt	nt
COc1ccccc1N1CCN(CCCNc2cc(=O)n(C)c(=O)n2C)CC1	0%	-2%	i	i	-3	-62*
COc1cc(OC)cc(-c2sc3ccc(OC)cc3c2C#CC(C)(C)O)c1	12%	69%	i	?	36*	29
COc1ccc(C2CC(C(F)(F)F)n3nc(C(=O)N(C)Cc4cn(C)nc4C)c(Cl)c3N2)cc1 (centres undefined)	0%	-1%	i	i	-1	-1
CCC(C)NC(=O)CN1C(=O)C(CC)Sc2ccccc21 (centres undefined)	-4%	1%	i	i	1	-1
CCOP(=O)(OCC)C(Cc1ccc(OC)c(OC)c1)N=C(c1ccccc1)c1ccccc1 (centres undefined)	nt	nt	15µM*	i	-1	-4
CC(C)CN=Cc1c(O)c([N+](=O)[O-])cc2oc3c(c12)CCCC3	-2%	?	i	i	-28	-106*
O=C(c1ccccc1F)n1c2c(c3ccccc31)CCCC2	?	15µM*	?	?	0	-2
CSCCC(C(=O)Nc1c(C)cccc1C)N1CCN(C/C=C/c2ccccc2)CC1 (centres undefined)	nt	nt	i	i	-12	-81*
O=C1NC(CCc2ccccc2)C(=O)N1Cc1ccccc1Cl (centres undefined)	-5%	-2%	16µM*	i	14	11
CN(C)c1ccc(C=Cc2cnccn2)cc1	?	18µM*	i	i	4	5
O=C(NCCCN1CCC(Cc2ccccc2)CC1)C1CCN(S(=O)(=O)N2CCC3(CC2)OCCO3)CC1	7%	10%	i	i	-5	7
COc1ccc(S(=O)(=O)n2nc(-c3ccco3)nc2NCc2ccc(N(C)C)cc2)cc1	nt	nt	i	i	-13	nt
Cc1ccc(Oc2ccc(NC(=O)C3=CC=CN4CCS(=O)(=O)N=C34)cc2)cc1	-8%	10%	i	i	-22	9
Cc1cccc(Cn2cnc3c(nnn3Cc3ccccc3F)c2=O)c1	-3%	?	i	i	56*	3
O=C(/C=C/c1ccc2c(c1)OCO2)Nc1cccc([S+](=O)([O-])Nc2ccccc2F)c1	nt	nt	i	i	nt	nt
CCc1ccccc1NC(=O)CN1CCN(CC(=O)Nc2ccc3c(c2)OC2(CCCCC2)O3)CC1	8.2µM*	6.5µM*	i	?	-7	-21
COc1cc(/C=N/Nc2nc3ccccc3[nH]2)cc(OC)c1O	15%	?	i	i	17	48
CCCCN1CCNC[C@H]1Cc1ccc(O)cc1	-1%	1%	i	i	-10	-92*
SMILES	SW480 rereplic	MCF10A rereplic	KB-V1 MDR tox	KB-3-1 tox	D3 ag	D3 antag
COc1ccc(-c2cc(NC(C)=O)c3ncc(-c4cccc(C(C)=O)c4)n3c2)cc1OC	nt	nt	i	i	0	55
c1ccc2c(c1)OC(CCCN1CCCCC1)c1ccccc1S2 (centres undefined)	?	?	i	i	-2	-4
O=C(CCN1CCN(c2ccccc2)CC1)Nc1ccc(Cl)cc1	7%	5%	i	i	21	-62*
O=C(Nc1ccccc1Br)N1CCC(CN2CCCC2)CC1	nt	nt	i	i	-12	nt
COc1cccc(-c2csc(N3CCN(CC(=O)NNC(=O)c4ccc(Br)cc4)CC3)n2)c1	15µM*	-4%	?	?	4	12
Oc1ccc(F)c2cccnc12	?	?	i	i	-8	-15
CCCC(C)c1oc(=O)cc(O)c1C (centres undefined)	?	-18%	i	i	60*	-3
Cc1sc2nc(C3CC3)nc(N3CCN(C(=O)c4ccccc4F)CC3)c2c1C	?	138%	?	i	0	11
COc1cccc(-c2nc(Cn3c(=O)cc(C)c4c(C)nn(-c5ccccc5)c43)c(C)o2)c1OC	nt	nt	i	i	12	nt
O=C(CN1CCCC1)Nc1c2c(nc3ccccc13)N(Cc1ccccc1)CC2	-5%	-5%	23µM*	i	-18	?
CCCCN1CC(COCc2ccccc2)Oc2cccc(Oc3ccc(OC)cc3)c2S1(=O)=O (centres undefined)	-2%	18%	i	i	-14	30
O=C1NC(=Nc2cccnc2)S/C1=C\c1cccc(F)c1	-2%	?	i	i	-14	12
CCOC(=O)N1CCN(CC(=O)Nc2c(C(=O)OC)[nH]c3ccccc23)CC1	-4%	5.8µM*	?	i	8	9
CCN1C[C@@H]2[C@@H]3C(=O)N(C)C(=O)[C@@H]3[C@](C)(C1=O)N2C(=O)c1ccc(Cl)c(Cl)c1	2%	-3%	i	?	-6	34
CCN1C(=O)NC(c2ccccc2)C1=O (centres undefined)	-80%	-1%	i	i	13	7
CCOC(=O)Nc1c(C(=O)OC)[nH]c2cc(OC)ccc12	?	24%	23µM*	21µM*	-12	-29
Cc1cc(C)n(Cc2n[nH]c(=S)n2Cc2ccccc2)n1	-1%	-3%	i	i	-4	49
COc1ccc(N(CC(=O)Nc2c(C)n(C)n(-c3ccccc3)c2=O)S(=O)(=O)c2ccc(C)cc2)cc1OC	-5%	?	i	i	5	-111*
NC(=O)C(=O)N/N=C/c1c2ccccc2cc2ccccc12	?	23µM*	i	i	6	-9
CN(C)c1ccc(/C=C/c2ccnc3cc(Cl)ccc23)cc1	nt	nt	i	?	nt	nt
O=C(CNCc1ccccc1Cl)Nc1ccccc1N1CCCCC1	-2%	?	i	i	-24	-60*
